GBA mod – human lysosomal glucosylceramidase modulation. P04062. purified enzyme, resorufin glucoside fluorescence (screen aimed at inhibitors), 20 min. Potency, µM. actives 1.1% (n = 48,000); in the data active = potency below about 15 µM;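 also: the screen sought inhibitors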
Target sequence (P04062 whole entry, looked up): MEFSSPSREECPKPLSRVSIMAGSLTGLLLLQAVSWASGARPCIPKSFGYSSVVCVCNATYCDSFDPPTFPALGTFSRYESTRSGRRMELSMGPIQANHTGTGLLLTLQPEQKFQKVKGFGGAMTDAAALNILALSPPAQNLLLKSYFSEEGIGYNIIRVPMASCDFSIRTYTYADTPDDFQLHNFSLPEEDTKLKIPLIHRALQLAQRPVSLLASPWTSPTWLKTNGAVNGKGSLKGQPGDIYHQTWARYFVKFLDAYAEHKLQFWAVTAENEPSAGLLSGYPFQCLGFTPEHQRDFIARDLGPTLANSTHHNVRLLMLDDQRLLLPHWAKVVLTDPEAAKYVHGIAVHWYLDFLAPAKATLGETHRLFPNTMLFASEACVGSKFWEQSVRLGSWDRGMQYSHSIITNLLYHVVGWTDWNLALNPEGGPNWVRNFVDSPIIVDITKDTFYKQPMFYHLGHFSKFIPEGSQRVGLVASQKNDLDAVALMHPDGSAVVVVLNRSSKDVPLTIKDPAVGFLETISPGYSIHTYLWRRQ
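Compounds titrated against 0.2 nM normal enzyme, 30 uM resorufin beta-D-glucopyranoside substrate, citrate/phosphate buffer with taurocholate and tween-20, pH 5.9. Reaction ran 20 min at room temperature; fluorescence (Ex 548/Em 600) gave AC50.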
An asterisk follows results filed as active; i = inactive. The sample as a whole holds a higher share of hits than the screen did. Potency is read from the fitted curve at half-maximal effect.

SMILES	GBA mod
COc1ccc(CC(=O)Nc2ccc(-c3nnc(-c4ccccc4)o3)cc2)cc1OC	>77
COc1ccc2cc(C(=O)NCc3ccco3)c(=Nc3ccc(C(=O)O)cc3)oc2c1	>77
CC(=O)N1CCN(c2ccc(NCc3ccc(C)cc3)cc2)CC1	12*
CCOC(=O)C1CCCN(C(=O)c2cc3c(C)nc4ccccc4c3o2)C1 (centres undefined)	>77
COc1ccc(N=c2oc3c(OC)cccc3cc2C(=O)NCc2ccco2)c(OC)c1	2.1*
COc1ccc(CNc2nc(-c3cccnc3)nn2C(=O)c2ccco2)cc1	11*
O=c1[nH]nc(Sc2ncnc3sccc23)n1CCc1ccccc1	>77
Nc1ccc(CN2CCN(c3ccc4ccccc4n3)CC2)cc1	>77
COc1cccc(NS(=O)(=O)c2ccc(Br)s2)c1	14*
Cc1cc(C(=O)CSc2nnc(-c3ccccc3)n2Cc2ccc3c(c2)OCO3)c(C)n1C	>77
Cc1nn(-c2ccccc2)c(N2CCCC2)c1/C=N/n1cnc2scc(-c3ccccc3)c2c1=O	>77
Nc1nc(CN2CCN(c3ccc(F)cc3)CC2)nc(N2CCCc3ccccc32)n1	10*
COc1cccc2cc(C(=O)C3=C(O)C(=O)N(CCCN4CCOCC4)C3c3ccncc3)oc12 (centres undefined)	>77
Cc1cc(C2N=C(N)Nc3nc4ccccc4n32)c(C)n1-c1ccccc1Cl (centres undefined)	13*
CCOc1ccc(Cc2nc(C)c(CC(=O)N3CCOCC3)c(=O)[nH]2)cc1	>77
Cc1nnc(NC(=O)CCSc2ccccc2)s1	>77
O=C(NCCN1CCOCC1)C1CC(=O)N(c2ccc(F)c(Cl)c2)C1 (centres undefined)	>15
COCCN1Cc2cccc(C(=O)Nc3cccnc3)c2C1=O	>77
O=C(Nc1ccc(Br)c2cccnc12)c1ccc(Cn2cc(Cl)cn2)o1	9.2*
CCn1cc(C(=O)Nc2cc3c(cc2NC(C)=O)OCCO3)c(=O)c2ccc(C)nc21	>77
CCN1CCN(C(=O)c2ccc3c(=O)n(C4CCCC4)c(=S)[nH]c3c2)CC1	>77
C#CCn1c(=NC(=O)CSCC(=O)N2CCOCC2)sc2ccccc21	>77
COc1ccc(C(=O)Nn2c(C3CCC3)nc3ccccc3c2=O)c(OC)c1	>77
Cc1cccc(Nc2nc(NCc3ccco3)nc(N3CCOCC3)n2)c1	>77
CCn1cc(NC(=O)Nc2ccccc2C(=O)OC)c(C(N)=O)n1	>77
SMILES	GBA mod
CC(C)(C)C(=O)Cn1c(NCCCO)nc2ccccc21	i
CCOCCCNC(=O)CCCOc1ccccc1	>77
CC(=O)Nc1cccc(-c2nnc(-c3ccccc3)o2)c1	14*
O=C(NC1CCCCC1)C1CCN(S(=O)(=O)N2CCCCCC2)CC1	>77
CCOC(=O)c1cn2c3c(c(F)c(F)c(F)c3c1=O)SC(N1CCCC1)=N2	>77
Fc1ccccc1CSc1nnnn1-c1ccc2c(c1)OCO2	>77
CC1CCCCN1CCNC(=O)c1ccc2c(=O)n(CCc3ccccc3)c(=O)[nH]c2c1 (centres undefined)	>77
O=C(CCN1C(=O)C2C3C=CC(C3)C2C1=O)Nc1ccccn1 (centres undefined)	>77
Cc1noc2nc(-c3cccs3)cc(-c3nnc4n3CCCCC4)c12	>77
CN1CCN(C(=O)c2ccccc2-c2ccccc2C(=O)O)CC1	>77
CCN(CCCNC(=O)CN(C)S(=O)(=O)c1ccc2c(c1)CCC(=O)N2)c1cccc(C)c1	>77
COC(=O)CSc1nc2ccccc2o1	>77
CN1C(=O)C2(C(C#N)=C(N)Oc3c2oc(CO)cc3=O)c2ccccc21 (centres undefined)	>77
COc1ccccc1OCc1ccc(C(=O)Nc2ccncc2)o1	13*
COc1ccc(Nc2nc(N3CCCC3)nc3ccccc23)c(OC)c1	3.4*
N#Cc1ccc(-c2nnnn2-c2ccc3c(c2)OCO3)cc1	15*
CCOC(=O)C1=C(c2ccccc2)NC(SCC(=O)NC2CCCCC2)=C(C#N)C1c1ccco1 (centres undefined)	7.7*
Cc1nc2sc3c(c2c2nc(-c4ccco4)nn12)CC(C)(C)OC3	>77
COC(=O)c1sccc1NC(=O)Cn1nnc(-c2ccc(C)cc2)n1	15*
Cc1cc(C(=O)CSc2nc3ccccc3o2)c(C)n1C1CC1	14*
COc1ccc(NC(=O)c2cc3n(n2)C(C(F)(F)F)CC(c2ccc4c(c2)OCO4)N3)cc1OC (centres undefined)	>77
COCCN1Cc2cccc(C(=O)Nc3ccc(S(=O)(=O)N4CCCCC4)cc3)c2C1=O	15*
Cc1cccc(S(=O)(=O)c2c(N)n(/N=C/c3cccnc3)c3nc4ccccc4nc23)c1	i
CCOC(=O)CCSc1nnc(-c2cccnc2)n1-c1ccccc1OC	>77
Cc1noc(C)c1C(=O)Nc1ccc2c(c1)CCC2	>77
SMILES	GBA mod
Cc1[nH]n2c(=O)c3c(nc2c1-c1ccccc1)CCC3	9.5*
O=C(NC1CCCCCCC1)C1CCN(S(=O)(=O)N2CCC3(CC2)OCCO3)CC1	11*
Cc1noc(/C=C/N(C)C)c1S(=O)(=O)N(C)CC(=O)NC1CCCCC1	>77
CCCC(=O)Nc1ccc(N2CCN(C(=O)c3cccs3)CC2)cc1	>77
COc1ccc(Nc2cc(C(=O)NCCCN3CCN(C)CC3)c3ccccc3n2)c(OC)c1	>77
O=C(COc1ccc2c(c1)OCO2)Nc1ccc2c(c1)oc1ccccc12	>77
CS(=O)(=O)c1sc2nc(-c3cccs3)cc(-c3ccccc3)c2c1N	>77
COc1ccc(N(CC(=O)NC(C)(C)C)S(=O)(=O)c2ccccc2)cc1OC	>77
CC(C)CCn1c(Br)nc2c1c(=O)n(CC(N)=O)c(=O)n2C	>77
COc1ccc(C2CC(C(F)(F)F)n3nc(C(=O)NCCCn4ccnc4)cc3N2)cc1OC (centres undefined)	>77
CCOc1ccc(-n2c(SCc3ccc(C(=O)OC)o3)nc3c(c2=O)SCC3)cc1	i
COc1ccccc1N1CCN(S(=O)(=O)Cc2ccccc2Cl)CC1	>77
Cn1c(=O)[nH]c(=O)c2[nH]c(N(Cc3ccccc3)Cc3ccccc3)nc21	>77
O=C(c1cc2ccccc2oc1=O)N(Cc1ccc2c(c1)OCO2)Cc1ccco1	>77
Cc1ccccc1C(=O)N1CCCN(C(=O)c2ccccc2C)CC1	>77
CCOc1ccc(C2/C(=C(/O)c3ccc(Cl)cc3)C(=O)C(=O)N2CCCN(C)C)cc1OC (centres undefined)	>77
O=C(Nc1cccc2ncccc12)c1cccnc1	>77
COc1ccccc1OCc1ccc(C(=O)NCc2ccco2)o1	>77
N#Cc1ccccc1NC(=O)c1ccccc1OCC(=O)NCc1ccco1	>77
CC(=O)c1cc2c(cc1NC(=O)CSc1nc3ccccc3o1)OCO2	>77
O=C(NC1CCCCCCC1)C1CCN(S(=O)(=O)N2CCCC2)CC1	>77
Nc1nc(CSCc2ccccc2)nc(N2CCOCC2)n1	>77
O=C(Cn1nnc(-c2ccccc2F)n1)Nc1ccc(C(=O)N2CCOCC2)cc1	>77
Cc1cc(NC(=O)c2c(-c3ccccc3Cl)noc2C)no1	>77
CCN(CC)c1ccc(C2C(C(=O)OCCOC)=C(C)NC3=C2C(=O)CC(C)(C)C3)cc1 (centres undefined)	>77
CCOc1ccc(N2CCCn3c2nc2c3c(=O)n(CCc3ccccc3)c(=O)n2C)cc1	>77
Cn1cc(/C=N/n2cnc3sc4c(c3c2=O)CCCC4)c2ccccc21	12*

Bioassay records (PubChem)
